Laboratory results published in the supplement of paper PMC10849652.
The full data set covers some 8,800 targets. This sample favours those with a hit. About 0.5% of all pairs of compound and target were hits. A number with no mark means an inactive call.

Key:
Test in all cases: log2 fold change, soluble protein after heating vs DMSO (PISA); higher = thermal stabilisation; K562 lysate, 10 uM; active = over 0.2 and 3.5 SD of the protein, either way, in both replicates (recomputed)
[1] = compound: NCC(=O)Nc1ccc(-n2nc(C(F)(F)F)cc2-c2ccc3c(ccc4ccccc43)c2)cc1
Method in brief: (§1)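 Pellets of K562 cells were dounce-homogenised in PBS pH 7.4 with 1 mM MgCl2, and the crude extract was held at 1 mg/mL protein for a 30 min treatment with 10 μM compound. Aliquots were heated for 3 min over 48°C-58°C and pooled before NP-40 was added to 0.5% at 4°C. The supernatant from 21,000xg for 90 min was quantified by TMTpro 16plex LC-MS/MS with channel sums equalised. Values are reported from duplicates as log-two fold change in thermal stability relative to solvent controls.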

vorinostat = compound: O=C(CCCCCCC(=O)Nc1ccccc1)NO [vorinostat]
Method in brief: as §1

silmitasertib = compound: O=C(O)c1ccc2c(c1)nc(Nc1cccc(Cl)c1)c1ccncc12 [silmitasertib]
Method in brief: as §1

[2] = compound: O=C1NC(=O)C(c2cnc3ccccn23)=C1c1cn2c3c(cc(F)cc13)CN(C(=O)N1CCCCC1)CC2
Method in brief: as §1

entospletinib = compound: c1cn2cc(-c3ccc4cn[nH]c4c3)nc(Nc3ccc(N4CCOCC4)cc3)c2n1 [entospletinib]
Method in brief: as §1

Sequence of UniProt Q13686 (Q13686 whole entry, looked up): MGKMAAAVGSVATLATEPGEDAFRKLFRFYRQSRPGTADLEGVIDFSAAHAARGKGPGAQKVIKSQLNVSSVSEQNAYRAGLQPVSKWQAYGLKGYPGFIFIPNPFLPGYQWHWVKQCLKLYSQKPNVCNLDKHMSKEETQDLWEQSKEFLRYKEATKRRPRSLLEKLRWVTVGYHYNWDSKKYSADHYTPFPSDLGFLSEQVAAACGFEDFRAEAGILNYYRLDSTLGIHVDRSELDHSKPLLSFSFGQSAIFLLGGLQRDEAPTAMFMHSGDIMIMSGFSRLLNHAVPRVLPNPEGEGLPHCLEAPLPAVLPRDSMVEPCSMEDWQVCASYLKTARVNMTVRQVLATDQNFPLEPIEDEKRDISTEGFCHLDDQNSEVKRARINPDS
Sequence of UniProt Q8N8A2 (Q8N8A2 whole entry, looked up): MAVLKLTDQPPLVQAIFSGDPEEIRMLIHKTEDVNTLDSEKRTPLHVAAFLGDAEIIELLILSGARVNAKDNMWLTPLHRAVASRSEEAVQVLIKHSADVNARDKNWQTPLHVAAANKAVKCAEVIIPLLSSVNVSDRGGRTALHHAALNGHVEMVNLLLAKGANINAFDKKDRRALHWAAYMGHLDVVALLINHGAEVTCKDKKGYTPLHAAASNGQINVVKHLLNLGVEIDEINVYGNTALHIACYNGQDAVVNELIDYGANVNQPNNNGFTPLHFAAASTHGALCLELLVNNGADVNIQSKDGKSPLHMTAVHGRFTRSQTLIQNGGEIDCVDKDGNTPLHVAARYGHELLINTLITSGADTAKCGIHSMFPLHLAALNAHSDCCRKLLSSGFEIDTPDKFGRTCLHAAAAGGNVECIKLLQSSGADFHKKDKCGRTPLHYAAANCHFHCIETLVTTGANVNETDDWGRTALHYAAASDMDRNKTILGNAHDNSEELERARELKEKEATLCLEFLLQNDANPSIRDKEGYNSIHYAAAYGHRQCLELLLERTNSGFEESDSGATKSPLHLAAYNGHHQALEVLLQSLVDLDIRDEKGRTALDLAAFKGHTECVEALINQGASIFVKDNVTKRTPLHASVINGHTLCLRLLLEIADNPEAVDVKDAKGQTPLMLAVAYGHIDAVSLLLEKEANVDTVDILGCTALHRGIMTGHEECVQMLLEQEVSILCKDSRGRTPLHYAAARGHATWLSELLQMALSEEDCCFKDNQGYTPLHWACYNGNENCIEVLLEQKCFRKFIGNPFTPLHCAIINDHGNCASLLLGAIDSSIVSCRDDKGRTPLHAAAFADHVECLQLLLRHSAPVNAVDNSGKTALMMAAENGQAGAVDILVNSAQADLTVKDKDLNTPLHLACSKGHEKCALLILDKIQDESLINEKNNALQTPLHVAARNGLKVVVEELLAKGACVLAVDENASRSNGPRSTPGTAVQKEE
Sequence of UniProt P52895 (P52895 whole entry, looked up): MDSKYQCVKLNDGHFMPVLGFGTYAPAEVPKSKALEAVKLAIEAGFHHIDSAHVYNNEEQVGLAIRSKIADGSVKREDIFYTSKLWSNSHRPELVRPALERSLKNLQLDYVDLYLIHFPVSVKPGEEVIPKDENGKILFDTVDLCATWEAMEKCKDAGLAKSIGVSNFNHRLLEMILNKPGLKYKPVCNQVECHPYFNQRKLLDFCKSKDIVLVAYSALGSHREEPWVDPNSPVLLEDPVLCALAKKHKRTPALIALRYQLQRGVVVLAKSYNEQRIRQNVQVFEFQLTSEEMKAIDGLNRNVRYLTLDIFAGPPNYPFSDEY
Sequence of UniProt P00568 (P00568 whole entry, looked up): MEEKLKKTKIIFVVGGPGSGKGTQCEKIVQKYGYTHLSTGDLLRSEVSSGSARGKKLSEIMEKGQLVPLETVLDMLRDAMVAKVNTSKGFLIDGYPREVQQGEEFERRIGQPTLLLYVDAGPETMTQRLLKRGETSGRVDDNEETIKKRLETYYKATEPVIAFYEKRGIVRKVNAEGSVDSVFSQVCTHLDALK
Sequence of UniProt Q9BT30 (Q9BT30 whole entry, looked up): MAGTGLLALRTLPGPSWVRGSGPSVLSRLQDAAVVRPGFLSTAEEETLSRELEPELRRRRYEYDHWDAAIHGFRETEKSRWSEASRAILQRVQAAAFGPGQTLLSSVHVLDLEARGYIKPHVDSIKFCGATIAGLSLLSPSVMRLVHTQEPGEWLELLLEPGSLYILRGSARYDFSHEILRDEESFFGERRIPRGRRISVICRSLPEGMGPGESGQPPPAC
Sequence of UniProt Q9UJX3 (Q9UJX3 whole entry, looked up): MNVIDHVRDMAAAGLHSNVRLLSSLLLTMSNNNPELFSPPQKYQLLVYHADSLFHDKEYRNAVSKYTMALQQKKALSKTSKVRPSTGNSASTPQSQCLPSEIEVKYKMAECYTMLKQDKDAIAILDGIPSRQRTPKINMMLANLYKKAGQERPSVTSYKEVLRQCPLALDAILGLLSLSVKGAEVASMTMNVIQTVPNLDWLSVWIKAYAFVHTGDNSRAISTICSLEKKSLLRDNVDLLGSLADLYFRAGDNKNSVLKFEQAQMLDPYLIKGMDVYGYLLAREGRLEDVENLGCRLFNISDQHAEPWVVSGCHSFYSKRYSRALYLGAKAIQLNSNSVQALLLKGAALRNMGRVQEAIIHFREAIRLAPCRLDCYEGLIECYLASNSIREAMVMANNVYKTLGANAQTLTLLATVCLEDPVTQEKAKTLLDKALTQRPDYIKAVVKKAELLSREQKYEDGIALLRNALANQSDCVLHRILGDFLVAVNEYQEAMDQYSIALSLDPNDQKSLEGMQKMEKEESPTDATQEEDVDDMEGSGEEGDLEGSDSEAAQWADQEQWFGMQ
Sequence of UniProt Q9BTT0 (Q9BTT0 whole entry, looked up): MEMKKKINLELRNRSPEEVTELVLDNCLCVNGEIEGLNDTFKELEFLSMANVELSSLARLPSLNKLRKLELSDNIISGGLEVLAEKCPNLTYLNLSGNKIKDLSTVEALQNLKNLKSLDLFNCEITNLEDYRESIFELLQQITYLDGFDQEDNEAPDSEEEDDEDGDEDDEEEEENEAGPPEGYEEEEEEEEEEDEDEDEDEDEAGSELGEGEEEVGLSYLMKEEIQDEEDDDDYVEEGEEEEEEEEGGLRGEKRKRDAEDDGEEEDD

Target | log2 fold change [1] | log2 fold change (vorinostat) | log2 fold change (silmitasertib) | log2 fold change [2] | log2 fold change (entospletinib)
ARHGEF1 (UniProt M0QZR4) | 0.019 | -0.392 (active) | 0.023 | 0.004 | 0.003
ANKRD44 isoform 2 (UniProt Q8N8A2) | 0.127 | 0.073 | 0.005 |  | -0.115
ALKBH1 (UniProt Q13686) | -0.089 | -0.284 (active) | 0.135 |  | -0.052
AKR1C2 (UniProt P52895) | -0.008 | 0.504 (active) | -0.011 | 0.052 | -0.014
ALKBH7 (UniProt Q9BT30) |  | 1.23 (active) | -0.031 | 0.079 | 0.151
AK1 (UniProt P00568) | 0.005 | 0.075 | 0.001 | -0.001 | 0.022
AK2 (UniProt P54819) | 0.024 | 0.159 | 0.007 | -0.005 | 0.012
ANP32E isoform 3 (UniProt Q9BTT0) | 0.135 |  |  |  | -0.095
ANAPC7 (UniProt Q9UJX3) | -0.035 | -0.218 (active) | 0.023 | 0.007 | 0.046
ARHGEF2 (UniProt V9GYF0) | 0.157 |  |  |  | 0.081
